This is a sample that favours compounds with a hit; in the whole collection about 31% have one here.
PLAP activator – activators of human placental alkaline phosphatase. AID 696. activation fold at 20 µM. P05187. purified PLAP enzyme, luminescent substrate read-out; hits give high values. 1.2% of 96,000 active; in the data active = activation fold above about 2
Target sequence (P05187 whole entry, looked up): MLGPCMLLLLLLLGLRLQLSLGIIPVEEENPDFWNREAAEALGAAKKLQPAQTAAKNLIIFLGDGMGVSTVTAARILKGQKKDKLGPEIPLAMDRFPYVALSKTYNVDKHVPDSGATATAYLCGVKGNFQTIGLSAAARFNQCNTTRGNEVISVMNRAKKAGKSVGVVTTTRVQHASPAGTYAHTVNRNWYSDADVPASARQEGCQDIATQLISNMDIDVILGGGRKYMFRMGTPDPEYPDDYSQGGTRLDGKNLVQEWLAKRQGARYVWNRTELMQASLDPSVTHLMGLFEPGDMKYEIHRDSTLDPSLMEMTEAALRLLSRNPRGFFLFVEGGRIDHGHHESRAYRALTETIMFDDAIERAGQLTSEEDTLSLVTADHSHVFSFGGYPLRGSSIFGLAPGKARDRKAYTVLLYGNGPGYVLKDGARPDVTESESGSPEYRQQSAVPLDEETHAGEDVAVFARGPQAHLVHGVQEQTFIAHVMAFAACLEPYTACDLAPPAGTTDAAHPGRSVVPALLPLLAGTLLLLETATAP
CYP2C9 inh – inhibitors of human CYP2C9; AID 777; 20% of 96,000 active; P11712; CYP2C9 Supersomes, luciferin-H conversion, luminescence; inhibition, % at 5 µM;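 active = blocking of liver enzyme CYP2C9 beyond about 50% at 5 µM, limit read from the data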
CYP2C19 inhib – human CYP2C19 inhibition | P33261 | CYP2C19 Supersomes, luciferin-H EGE luminescence, 30 min | inhibition, % at 5 µM | 21% of 96,000 active;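 active = CYP2C19 inhibition above a set limit at 5 µM in the primary screen, cut at about 50% in these data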
CYP2C9 act – CYP2C9 (human) activation; P11712; recombinant CYP2C9, luciferin-H conversion, luminescence; hits give high values; factor 1 = untreated enzyme, 0 = blocked; activation factor at 5 µM; 1.4% of 96,000 active; AID 1024;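 active = activation factor of 2 or more for CYP2C9 at a 5 µM dose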
CYP2C19 act – cytochrome P450 2C19 (human) activation | 96,000 tested, under 10 active | AID 1025 | P33261 | recombinant CYP2C19, luciferin-H EGE luminescence; hits give high values; 0 = fully inhibited enzyme, 1 = untreated enzyme | activation factor at 5 µM;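 active = activation factor of at least 2 at 5 µM in the primary screen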
Hits are given with their value; - = inactive.

SMILES	PLAP activator	CYP2C9 inh	CYP2C19 inhib	CYP2C9 act	CYP2C19 act
Cc1c(N=C2SCC(=O)N2c2c(C)n(C)n(-c3ccccc3)c2=O)c(=O)n(-c2ccccc2)n1C	-	-	-	-	-
O=S(=O)(c1cccc2cccnc12)N1CCOCC1	-	-	-	4	-
O=S(=O)(c1ccc(F)c2ccccc12)N1CCCCC1	-	-	-	4.7	-
CCOc1ccccc1CN1C(=O)NC(C)(c2ccccc2)C1=O (stereo not drawn)	-	-	94	-	-
N#C/C(=C\c1ccc[nH]1)Sc1nc2ccccc2s1	-	77	92	-	-
COc1ccc(CNS(=O)(=O)c2ccc(OC)cc2)cc1	-	-	76.4	-	-
CN1C(=O)C(O)(CC(=O)c2ccncc2)c2ccccc21 (stereo not drawn)	-	-	-	-	-
O=S(=O)(c1ccc(S(=O)(=O)N(Cc2ccc(F)cc2)C2CCCC2)cc1)N1CCCC1	-	77.4	67.9	-	-
Cc1cc(C)nc(/N=C(\N)C2=C(O)CC(C)(C)CC2=O)n1	-	-	-	-	-
COc1ccc(-c2nc3ccccc3c(C(=O)Nc3ccc(S(=O)(=O)Nc4cc(C)on4)cc3)c2C)cc1	-	-	-	-	-
CCOC(=O)c1oc2cccc(O)c2c1C	-	-	-	2.4	-
CCOC(=O)CS(=O)(=O)c1ccc2ccccc2c1	-	-	87	2.9	-
OC(c1ccc(Cl)cc1)c1nnc(-c2ccccc2)o1 (stereo not drawn)	-	88.3	99.7	-	-
CC1CCCCC1NC(=O)c1ccc2c(c1)[nH]c(=O)n2C1CCCC1 (stereo not drawn)	-	76.2	-	-	-
C(=N\n1cnnc1)/c1ccc(N2CCOCC2)s1	-	-	60.2	-	-
CCn1cc(C(=O)NCc2ccco2)c(=O)c2cc(S(=O)(=O)N3CCc4ccccc4C3)ccc21	-	78	-	-	-
O=[N+]([O-])c1ccc(/C=N/Nc2nc(-c3ccccc3)c3cc(Br)ccc3n2)o1	-	-	-	-	-
CC(=O)NCCC(=O)Nc1ccc(F)cc1C	-	-	-	-	-
COc1ccc(OC)c(C2=NOC(C(=O)NCc3ccco3)C2)c1 (stereo not drawn)	-	-	-	3.1	-
Cc1ccc(-n2c(=O)[nH]cc(C(=O)N3CCc4ccccc43)c2=O)cc1C	-	-	-	-	-
CCN(Cc1cc2ccccc2[nH]c1=O)C(=O)C(C)C	-	-	-	-	-
Cc1ccccc1C(=O)NC(=S)Nc1ccc(S(=O)(=O)N(C)c2ccccc2)cc1	-	82	87	-	-
Cc1nnc(NC(=O)CSc2nnc(CNC(=O)c3ccccc3)n2-c2ccccc2)s1	-	-	-	-	-
Cc1cc(Br)ccc1OCC(=O)N(Cc1nc(-c2ccccc2)no1)C(C)C	-	-	-	-	-
COC(=O)c1ccc(CSc2nc3cc(Cl)ccc3s2)o1	-	-	-	-	-
SMILES	PLAP activator	CYP2C9 inh	CYP2C19 inhib	CYP2C9 act	CYP2C19 act
COc1ccc2oc(=O)c(NC(=O)C3CCCCC3)cc2c1	-	-	-	-	-
CC(C)(C)NC(=O)COc1ccc(CNCc2cccs2)cc1	-	-	-	-	-
COc1ccc(S(=O)(=O)N2CCC(O)(c3ccc4c(c3)OCO4)CC2)cc1	-	-	-	-	-
O=C(NCc1ccco1)c1ccccc1-c1nc(-c2ccccc2)no1	-	54	-	-	-
O=C(NC(C(=O)c1ccccc1)N1CCOCC1)c1cccs1 (stereo not drawn)	-	96.3	94.0	-	-
O=C(NNC(=O)c1cc(O)c(O)c(O)c1)NC1CCCCC1	-	-	-	-	-
Cc1ccc(NC(=O)COC(=O)C2CCC(=O)N2)c(S(=O)(=O)N2CCOCC2)c1 (stereo not drawn)	-	-	-	-	-
N#Cc1cc2sc3nnc(-c4ccncc4)n3c2cc1C#N	-	65	92	-	-
Cc1c(C(=O)NCC2COc3ccccc3O2)oc2ccc(S(=O)(=O)N3CC(C)CC(C)C3)cc12 (stereo not drawn)	-	-	-	-	-
COc1cccc(CNC(=O)C2CCN(Cc3cnn(-c4ccccc4)c3-n3cccc3)CC2)c1	2.2	-	-	-	-
COc1ccc(S(=O)(=O)NCCC(=O)NCc2ccccc2)cc1	-	-	-	-	-
CCc1cccc(OCCOCCN2CCCC2)c1	-	-	-	-	-
Cc1onc(-c2ccccc2Cl)c1C(=O)Nc1cccc(-c2nc3ncccn3c2C)c1	-	52.4	54.8	-	-
O=C(NCc1ccco1)[C@@H]1CCCN1C(=O)c1cccs1	-	-	-	-	-
C(=C\c1ccccc1)/CSc1nnc(-c2ccccc2)n1Cc1ccco1	-	-	-	-	-
COc1cc(NC(=O)C(C)C)ccc1NC(=O)c1ccco1	-	64	-	-	-
COc1cccc(C2CC(c3c(Cl)cccc3Cl)n3nc(N)nc3N2)c1 (stereo not drawn)	-	-	-	-	-
O=S(=O)(Nc1cccc(C(F)(F)F)c1)c1cnc[nH]1	-	100.0	97.7	-	-
CCS(=O)(=O)CCSC(=N)N	-	-	-	-	-
O=C(c1ccc(C(=O)N2CCOCC2)nc1)N1CCOCC1	-	-	-	-	-
Cc1cccn2c(=O)c3cc(C#N)c(=NC(=O)c4ccncc4)n(CCCOC(C)C)c3nc12	-	87	94	-	-
COc1ccc(NC(=O)CCCn2c(=S)[nH]c3ccccc3c2=O)cc1	-	58.6	-	-	-
CCCCC(=O)NCCNC(=O)c1cc(OCC(F)(F)F)ccc1OCC(F)(F)F	-	-	-	-	-
CC1CCC(C(=O)NC(C(=O)NCc2cccnc2)C(C)C)CC1 (stereo not drawn)	-	66	-	-	-
O=C(NC(C(=O)N/N=C/c1ccccc1)c1n[nH]c(=O)c2ccccc12)c1ccccc1 (stereo not drawn)	-	52	-	-	-
SMILES	PLAP activator	CYP2C9 inh	CYP2C19 inhib	CYP2C9 act	CYP2C19 act
CCOC(=O)C1CCN(Cc2cnc(NC(=O)OC)s2)CC1	-	-	-	-	-
O=C(COC(=O)c1ccc(S(=O)(=O)N2CCOCC2)cc1)Nc1nc(-c2ccccc2)cs1	-	-	-	-	-
CCCCN1C(=O)C(O)(CC(=O)c2ccco2)c2cc(Br)ccc21 (stereo not drawn)	-	-	67	-	-
NC(=O)c1ncc(C(F)(F)F)cc1Oc1cccc(C(F)(F)F)c1	-	-	93	-	-
C=CCn1cnc2scc(-c3ccc(CC)cc3)c2c1=O	-	52.8	92.7	-	-
Cc1nc2ccc(NC(=O)N3CCN(c4ccccn4)CC3)cc2s1	-	80	-	-	-
O=C(COC(=O)c1c2c(nc3ccccc13)CCCC2)Nc1ccc2c(c1)OCO2	-	77.3	75.9	-	-

Compound activity: PubChem, Sanford-Burnham Center for Chemical Genomics
